High-throughput results (PubChem BioAssay)
BoNT A protease – BoNT A light chain protease inhibition; multiplex microsphere protease substrate cleavage, flow cytometry; inhibition, % at 10 µM; 0.17% of 360,000 active; AID 588499; also: plate controls were buffer without enzyme for full effect and enzyme alone for no effect
PriA SSB inh – blocks PriA binding to SSB C-terminal tail. 0.6% of 430,000 active. AlphaScreen SSBct-PriA binding, biotinylated peptide. inhibition, % at 33 µM; in the data active = inhibition mostly above about 37%, no sharp cut-off; inactive = mostly below about 20%;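 also: plate controls were negative control peptide for no effect and reference peptide for full effect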
Autofluor counter – compound fluorescence in toxin protease inhibitor counterscreen. compound autofluorescence counterscreen, microsphere flow cytometry; active compounds read high. fluorescence intensity (no concentration beside the values). 3.1% of 360,000 active; in the data active = fluorescence intensity above about 16000; inconclusive = no clear call, values can overlap the other calls
Anthrax LF prot – blocks Bacillus anthracis lethal factor protease. P15917. 0.12% of 360,000 active. AID 588501. multiplex microsphere protease cleavage assay, LF. inhibition, % at 10 µM; also: plate controls were buffer without enzyme for full effect and enzyme alone for no effect
BoNT-F LC inh – blocks Botulinum neurotoxin F light chain protease | 0.22% of 360,000 active | AID 588497 | inhibition, % at 10 µM | Multiplex microsphere protease cleavage assay, flow cytometry; in the data active = inhibition above about 35%, passing the limit was not always enough; inconclusive = no clear call, values can overlap the other calls; also: plate controls were buffer without enzyme for full effect and enzyme alone for no effect
BoNT-A LC CP1 – BoNT/A light chain protease inhibition; shares compounds with BoNT-F LC inh; inhibition, % at 10 µM; multiplex microsphere protease assay, flow cytometry; 3% of 720 active; in the data active = inhibition above about 32%
BoNT-F LC CP1 – inhibitors of Botulinum neurotoxin F light chain protease; shares compounds with BoNT-F LC inh; multiplex microsphere protease cleavage assay, flow cytometry; inhibition, % at 10 µM; 720 tested, under 10 active; AID 602140; call rule not given here
Anthrax LF CP1 – blocks anthrax lethal factor protease | shares compounds with BoNT-F LC inh | multiplex microsphere protease cleavage assay, LF | inhibition, % at 10 µM | 720 tested, under 10 active | AID 602142; call rule not given here
Active calls of the source: *; ? = inconclusive; . = not tested or not shown; + = active, no number. Shown are actives, neighbours in structure and some others; about 3.1% of the full set was active somewhere. Rule as the data show it, unless noted: active = inhibition above about 30%; inconclusive = no clear call, values can overlap the other calls; inactive = below that.

SMILES	BoNT A protease	PriA SSB inh	Autofluor counter	Anthrax LF prot	BoNT-F LC inh	BoNT-A LC CP1	BoNT-F LC CP1	Anthrax LF CP1
O=S(=O)(Cc1cccc(F)c1)N1CCC(c2nnc(-c3ccsc3)o2)CC1	.	-4.0	.	.	.	.	.	.
O=C(CCc1ccc(C(F)(F)F)cc1)NCC1CCN(S(=O)(=O)C2CC2)CC1	.	2.0	.	.	.	.	.	.
Clc1cccc(Cl)c1-c1noc(CN2CCOCC2)n1	?	-4.3	4349	36.1*	?	-0.2	-1.3	-2.8
CCn1c(SCC(=O)Nc2ccc(S(N)(=O)=O)cc2)nnc1-c1ccccc1OC	-0.4	-18.1	3353	2.6	9.4	.	.	.
Cc1ccc2cc3cc(C(=O)NCCN4CCOCC4)oc3nc2c1	1.2	-0.9	3441	3.0	34.6*	-0.1	-1.9	-0.6
COc1cccc(NC(=O)CN(C)C(=O)CCC(=O)c2cc(C)sc2C)c1	67.7*	0.4	4033	-2.0	?	-0.1	-6.2	0.2
COc1cc2nc(/C=C/c3ccc(N(C)C)cc3)sc2cc1SC	39.4*	2.7	6632	-3.2	-70.2	3.1	-6.2	-2.9
CSc1ccccc1NC(=O)CSc1nnnn1-c1ccccc1SC	-1.0	-13.1	4278	-2.7	-11.4	.	.	.
c1ccc(-c2cn3c(n2)CCC3)cc1	-0.3	-13.1	2699	-3.2	-5.5	.	.	.
CCN(CC)C(=O)c1ccc(S(=O)(=O)c2ccccc2)cc1	1.2	-2.5	3400	-1.3	43.1*	-0.7	-2.7	0.4
O=C(O)CCn1nnc(-c2cccs2)n1	.	2.0	.	.	.	.	.	.
COc1ccc(-c2cc(C(=O)Nc3ccc(F)cc3F)no2)cc1	-0.5	8.0	3706	32.3*	-1.6	0.6	-4.2	0.5
CC12CCC(C(=O)NCCCN3CCOCC3)(C(Br)C1=O)C2(C)C (stereo not given)	-0.4	-18.9	6089	-0.6	6.4	.	.	.
O=C(Nc1ccc(N2CCCCS2(=O)=O)cc1)c1ccco1	.	-10.0	.	.	.	.	.	.
CCOc1ccc(N(CC(=O)Nc2ccc(OC)cc2)S(=O)(=O)c2c(C)noc2C)cc1	0.2	-11.5	4033	-15.7	-2.7	.	.	.
O=C(COc1cccc2ccccc12)Nc1ncc(-c2ccc([N+](=O)[O-])cc2)s1	.	-3.0	.	.	.	.	.	.
CCc1ccc(Nc2nc3ccccc3c(=O)s2)cc1	8.4	-2.6	5006	32.8*	75.7*	0.2	-2.7	-1.2
Cn1cc(CC(=O)NCCOc2ccc(F)cc2)c2ccccc21	.	-9.0	.	.	.	.	.	.
O=C(NCCCn1ncccc1=O)c1cccc(Oc2ccccn2)c1	.	2.0	.	.	.	.	.	.
O=C(Nc1cccnc1)c1cc2nc(C3CC3)cc(C(F)(F)F)n2n1	0.8	-17.3	2815	2.1	0.0	.	.	.
Cn1c(=O)[nH]c(=O)c2c1nc1n2CC(O)CN1c1ccccc1 (stereo not given)	2.8	5.7	3482	-13.5	36.4*	-0.4	-0.7	-2.3
O=C(COc1ccc(Br)cc1CO)Nc1ccc(S(=O)(=O)N2CCCCC2)cc1	-0.5	-4.8	3926	-2.3	1.8	.	.	.
Clc1ccc(/C=C/c2ncc[nH]2)c(Cl)c1	4.6	10.8	3685	-7.5	40.4*	0.5	-6.1	-1.4
CCOCCSc1nc2c(c(-c3cccs3)c1C#N)CC/C2=C/c1cccs1	76.6*	8.5	2450	35.1*	24.9	37.3*	3.3	23.2
Cc1ccc2[nH]c(C)c(/C=C/c3cc[n+](C)cc3)c2c1	-17.1	-0.6	11493	1.1	31.5	.	.	.
SMILES	BoNT A protease	PriA SSB inh	Autofluor counter	Anthrax LF prot	BoNT-F LC inh	BoNT-A LC CP1	BoNT-F LC CP1	Anthrax LF CP1
CCOc1ccc2c(c1)sc(=NC(=O)c1ccn(C)n1)n2C	.	-3.0	.	.	.	.	.	.
O=C(CCC(=O)N1CCN(c2ccc(F)cc2)CC1)N1CCN(c2ccc(F)cc2)CC1	0.7	0.9	3564	11.8	41.0*	-2.3	-11.4	2.4
Cc1cc(C)c2cc(CN(CCN3CCCC3)C(=O)Nc3ccc(F)cc3)c(=O)[nH]c2c1	3.4	12.4	10627	6.3	61.8*	-4.6	-11.3	-2.0
O=C(CN(C(=O)CNS(=O)(=O)c1ccc(F)cc1)c1ccccc1F)NCc1ccco1	-2.1	-11.8	2961	-4.0	34.9*	0.7	0.1	2.2
CS(=O)(=O)Nc1ccccc1C(=O)Nc1cccc(Cl)c1	?	-6.8	5367	7.5	52.6*	0.2	-1.3	2.8
O=S(=O)(NCc1ccc2c(c1)OCO2)c1cccc2cnccc12	.	4.0	.	.	.	.	.	.
COc1ccccc1NCC(=O)N1CCN(S(=O)(=O)c2ccccc2)CC1	-8.0	4.4	?	32.1*	-12.3	1.7	1.7	1.8
CCOC(=O)N1CCN(C(=O)CSc2ncnc3c2nnn3Cc2ccccc2)CC1	.	6.0	.	.	.	.	.	.
Cc1cc2ccccc2n1CCNC(=O)C1CCCC1	162.8*	23.6	909	7.1	-98.7	0.9	-0.5	-0.2
COc1ccc(-c2cnc(CNC(C)=O)[nH]2)cc1	.	2.0	.	.	.	.	.	.
Cc1nc2nc(Cc3ccccc3)[nH]n2c(=O)c1Cl	1.2	3.4	4787	3.1	31.6	0.7	-5.2	0.9
CC1CN1c1cc2c(c3c1ccn3C)C1CCC2C1 (stereo not given)	0.3	.	5654	-11.4	-13.6	.	.	.
CCOc1ccc(C(=O)COC(=O)C2COc3ccccc3O2)cc1 (stereo not given)	-0.1	-11.2	3765	4.3	-4.1	.	.	.
COc1cc(C(=O)Nc2ccc3c(c2)CN(C(=O)C(C)C)CC3)cc(OC)c1OC	.	5.0	.	.	.	.	.	.
Cc1ccc(S(=O)(=O)N(CC(=O)NCc2ccncc2)Cc2ccccc2F)cc1	-1.5	-5.5	2926	9.9	34.8*	-0.4	-3.2	-1.9
CCOC(=O)N1CCN(C(=O)c2ccc(C)c(S(=O)(=O)Nc3ccccc3)c2)CC1	0.6	-15.4	3457	-2.5	34.5*	0.4	-2.6	1.3
CCCc1oc(C(=O)O)cc1CN1CCOCC1	8.2	-3.9	8574	11.5	42.3*	-1.1	0.9	1.4
COC1CCN(C(=O)c2cc(C)oc2C)CC1	.	-15.0	.	.	.	.	.	.
Cc1cc(Nc2ccc(Cl)cc2)c2c([N+](=O)[O-])ccc(C)c2n1	.	55.6	.	.	.	.	.	.
O=c1c(/C=C(\O)c2ccccc2)nc2ccccc2n1-c1ccccc1	60.9*	-12.4	17938*	41.3*	+	39.8*	35.8*	31.9*
Cn1c(O)c(C=NNC(=O)c2ccncc2)c(=O)n(C)c1=S	.	2.7	.	.	.	.	.	.
CC(CN1CCOCC1)C(=O)c1ccccc1 (stereo not given)	0.2	0.5	10526	-2.7	-2.3	-0.4	1.6	-3.1
CC(=O)N1N=C(c2ccccc2)CC1c1cccc([N+](=O)[O-])c1 (stereo not given)	2.3	5.4	3748	-10.4	41.9*	-0.5	-1.0	-4.6
